Measurements published in PubChem BioAssay (NCI).
This is part of a sample that, as a whole, favours compounds with a hit. Of some 83,000 tested, about 20% had one in any assay.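 Results are percent growth after 48 hours of single-concentration exposure. 100 means growth as in untreated cells, lower positive values show inhibition; negative values down to -100 show cell death.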 A number with no mark means an inactive call. The source made the active and inactive calls. The calls were made as follows: active = growth percent below 10; inactive = the rest.

Key:
Test in all cases: NCI-60 one-dose screen, 48 h (100 = growth as untreated, 0 = no growth, -100 = all killed)
Settings in all cases: 10 µM unless noted
SR leukemia = tested on: SR leukemia
RPMI-8226 leukemia = tested on: RPMI-8226 leukemia
OVCAR-8 ovarian = tested on: OVCAR-8 ovarian
OVCAR-5 ovarian = tested on: OVCAR-5 ovarian
OVCAR-4 ovarian = tested on: OVCAR-4 ovarian
SK-OV-3 ovarian = tested on: SK-OV-3 ovarian
IGROV1 ovarian = tested on: IGROV1 ovarian
OVCAR-3 ovarian = tested on: OVCAR-3 ovarian
HS 578T breast = tested on: HS 578T breast
NCI/ADR-RES ovarian = tested on: NCI/ADR-RES ovarian
T-47D breast = tested on: T-47D breast
BT-549 breast = tested on: BT-549 breast
MDA-MB-435 melanoma = tested on: MDA-MB-435 melanoma
SW-620 colon = tested on: SW-620 colon
MCF7 breast = tested on: MCF7 breast
HCT-116 colon = tested on: HCT-116 colon
HCC-2998 colon = tested on: HCC-2998 colon
KM12 colon = tested on: KM12 colon

| Compound | growth (SR leukemia) | growth (RPMI-8226 leukemia) | growth (OVCAR-8 ovarian) | growth (OVCAR-5 ovarian) | growth (OVCAR-4 ovarian) | growth (SK-OV-3 ovarian) | growth (IGROV1 ovarian) | growth (OVCAR-3 ovarian) | growth (HS 578T breast) | growth (NCI/ADR-RES ovarian) | growth (T-47D breast) | growth (BT-549 breast) | growth (MDA-MB-435 melanoma) | growth (SW-620 colon) | growth (MCF7 breast) | growth (HCT-116 colon) | growth (HCC-2998 colon) | growth (KM12 colon) |
| --- | --- | --- | --- | --- | --- | --- | --- | --- | --- | --- | --- | --- | --- | --- | --- | --- | --- | --- |
| O=P(O)(O)OCC1OC(n2cnc3c(NCc4ccco4)ncnc32)C(O)C1O (stereo unspecified) | 27.1% | -23.6% (active) | 9.63% (active) | 45.3% | 15.7% | 1.95% (active) | -36.4% (active) | -72% (active) | 32.5% | 19.5% | 42.5% | -12.3% (active) | 16.2% | 14.8% | 0.586% (active) | -31.1% (active) | 0.214% (active) | 44.1% |
| O=C1/C(=C\c2cccc3nccnc23)SC(=S)N1CCc1ccc(O)cc1 | 92.1% | 83% | 99.1% | 104% | 89.4% | 110% | 95.4% | 101% | 95.4% | 96.9% | 82.5% | 96% | 97.4% | 101% | 94.4% | 92% | 116% | 97.1% |
| N#C/C(=C\C=C\c1ccc(-c2cc(Cl)ccc2Cl)o1)c1nc2ccccc2s1 | 92.7% | 96.5% | 96.4% | 102% | 98.9% | 76.8% | 70.6% | 105% | 100% | 100% | 84.8% | 104% | 102% | 98.1% | 83.3% | 96.6% | 102% | 106% |
| Cc1ccccc1Nc1cc(O)c2c(=O)cc(-c3ccccc3)oc2c1 | 7.93% (active) | 29.7% | 52.5% | 89.2% | 53.1% | 59.3% | 45.3% | -4.27% (active) | 44.7% | 4.9% (active) | 36.5% | 47.1% | 1.9% (active) | 21% | 15.5% | 15.2% | 76.7% | 36.4% |
| CCN(CC)c1ccc(CNc2cc(C)nc3ccccc23)cc1 | 50.5% | 41.7% | 63.2% | 73.2% | 52% | 78.3% | 74.8% | 63.7% | 85.6% | 47.7% | 39% | 71.6% | 65.7% | 76.9% | 39.2% | 52.1% | 42.1% | 71.9% |
| COc1cc(OC)c2sc(-c3ccc(-n4cncc4-c4cc(OC)c(OC)c(OC)c4)cc3)nc2c1 | 17.3% | 27.3% | 76.1% | 81.3% | 50.2% | 88.8% | 63.9% | 35.1% | 62.2% | 60.6% | 32.4% | 45.1% | 35.2% | 56.6% | 49.8% | 48.6% | 95.3% | 52.4% |
| COc1ccc(-c2nc3c(N)c(CO)cnc3s2)cc1 | 93.5% | 92.9% | 103% | 80.4% | 101% | 99.9% | 84.7% | 89.4% | 92.8% | 86.7% | 89.2% | 104% | 92.9% | 94.1% | 91% | 101% | 85.8% | 88.4% |
| CCNC(=O)Oc1ccc(/C(=C(/CC)Cc2ccccc2)c2ccc(OCCN3CCCC3)cc2)cc1 | 75.5% | 77.7% | 94.1% | 94.6% | 93.3% | 88.5% | 91.5% | 96.9% | 93.5% | 97.9% | 68.3% | 100% | 102% | 99.6% | 35.9% | 72.1% | 91.3% | 98% |
| CCOC(=O)c1c(C)nc2c(c1N)/C(=C/c1ccc(OC)cc1)C(=O)N2Cc1ccccc1 | 22.1% | 5.58% (active) | 50.4% | 126% | 51.5% | 90.5% | 73.3% | 41.7% | 69.5% | 52.4% | 40.7% | 63.6% | 63.4% | 55.6% | 22.8% | 36.8% | 62.8% | 33.6% |
| COc1cc(Cl)c(C)cc1NC(=O)c1cc2ccccc2cc1O | 8.6% (active) | 7.23% (active) | 11.9% | 20% | 20.7% | 14.8% | 11.9% | 6.37% (active) | 23.8% | 0.336% (active) | 11.5% | 22.9% | 3.68% (active) | 21.2% | 17.2% | 4.6% (active) | 17% | 9.32% (active) |
| CCNC(=O)Oc1ccc(/C(=C(/C)Cc2ccc(OC)cc2)c2ccc(OCCN3CCCCC3)cc2)cc1 | -32% (active) | 22.5% | 81.8% | 89.6% | 75.1% | 90.7% | 77.7% | 74.6% | 64.5% | 85.1% | 42.5% | 92.5% | 68.1% | 77.8% | 29.9% | 49.2% | 67.9% | 67.8% |
| COc1ccc(/C=C/C(=O)c2cc3c(N)c(C(=O)Nc4cccc(Cl)c4C)sc3nc2C)cc1 | 16.2% | -11.8% (active) | -8.6% (active) | 27.6% | 37% | 23.8% | 21.9% | 8.05% (active) | 6.35% (active) | -25.5% (active) | 38.9% | -19% (active) | -28.2% (active) | 13.2% | 7.78% (active) | 5.3% (active) | 1.15% (active) | 7.8% (active) |
| CCOC(=O)C1=C(C)/C(=C\c2[nH]c(C)c(C(=O)OCC)c2C)N=C1C | 11.9% | 62.9% | 61.5% | 97.8% | 81.9% | 84.4% | 97% | 21.7% | 103% | 88.9% | 66.8% | 98.1% | 80.6% | 2.24% (active) | 88.2% | 74.5% | 109% | 81.9% |
| COc1cccc(CCNc2ncnc3c2ncn3Cc2nnc3c4ccccc4c(Cl)nn23)c1 | 33.5% | 48.8% | 40.3% | 102% | 57.5% | 3.23% (active) | 40% | 64% | 40.8% | 40.7% | 48.5% | 47.8% | 57.5% | 57.4% | 63% | 39.6% | 91.9% | 80% |
| C=C1C(=O)O[C@H]2[C@H]1CC/C(COC(=O)NCc1ccc(Cn3c(=O)sn(-c4ccc(C#N)cc4)c3=O)cc1)=C\CC[C@@]1(C)O[C@@H]21 | 55% | 6.41% (active) | 74.1% | 86% | 46.5% | 93.1% | 57.8% | -39.5% (active) | 99.4% | 103% | 28.1% | 60.4% | 59.6% | 24.1% | 27.5% | 25.4% | 104% | 101% |
| CCOC(=O)C(=CNc1cnc(Nc2ccc(N3CCOCC3)cc2)nc1Oc1ccc(OC)cc1)C(=O)OCC | 31.6% | 42.2% | 43.1% | 71.5% | -43.1% (active) | 55.5% | 26.8% | -9.17% (active) | 35% | 54.4% | 84.7% | 77.3% | 61.7% | 46.8% | 61.3% | 11.4% | 91.7% | 76.8% |
| Cn1ccc(=O)nc1 | 68.7% | 101% | 78.7% | 74.5% | 76.1% | 93% | 79% | 115% | 132% | 93.4% | 99.1% | 110% | 106% | 53.5% | 52.2% | 60.6% | 96.8% | 95% |
| C/C(=N\O)c1ccc(NC(=O)CSc2nnc(-c3cc(-c4ccc(S(N)(=O)=O)cc4)nc4ccccc34)n2-c2ccccc2)cc1 | 24.2% | 34.4% | 59.4% | 96.6% | 91.6% | 108% | 63% | 78% | 61.7% | 98.9% | 36.6% | 67.9% | 69.5% | 74.7% | 44.6% | 53.2% | 87.5% | 65% |
| CCN1C(=O)N(CC)C2C1NC(=S)N2/N=C/c1ccc(C(F)(F)F)cc1 (stereo unspecified) | 28.4% | 76.8% | 86.8% | 81.3% | 72.7% | 79% | 60.6% | 64.8% | 66.2% | 69.5% | 74.7% | 71% | 4.45% (active) | 55.3% | 33.2% | 54.9% | 74% | 56% |
| O=C(C1=Cc2cc3ccccc3n2Cc2cnnn21)c1ccc(O)cc1 | 35.1% | 63.8% | 64.8% | 91.2% | 81.3% | 74.5% | 41.1% | 20.6% | 49.4% | 37.2% | 44.9% | 54.8% | -7.67% (active) | 28.7% | 34.3% | 46.4% | 83.8% | 29.5% |
| C#CCOc1cccc(-c2ncnc3cc(NC(=O)C=C)ccc23)c1 | 5.05% (active) | 21.1% | 38.3% | 38.5% | 70.9% | 79.9% | 33.5% | 28.6% | 24.6% | 53.5% | 37.6% | 43.5% | 30% | 21.4% | 13.5% | 27.2% | 91.5% | 31.1% |
| CCCCC#Cc1c(I)n(C)c(=O)[nH]c1=O | -35.9% (active) | 19.2% | -12.4% (active) | 80.2% | -80.2% (active) | 95.5% | -92.5% (active) | -90.7% (active) | -6.87% (active) | 85.7% | -2.85% (active) | -57.1% (active) | -36.8% (active) | -93.2% (active) | 52.3% | -41.1% (active) | -25.6% (active) | 108% |
